Counter-ions that a name gives are not always drawn. ± gives the standard deviation of the averaged measurements. Over roughly 1,300 compounds, “normalised cell viability” has its median near 1; the lowest 2% begin near 0.14. This is one part of a sample in which the lowest values are shown more often than they occur.
System: V-C8 (BRCA2-deficient hamster cells)
Assay: normalised cell viability (fraction of plate median); higher = more viable cells (less toxic)
Details: 5 µM
Outline: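 Hamster V-C8 cells lacking BRCA2 and V-C8 cells with BRCA2 restored were seeded in 96-well plates. Library drugs (10 mM DMSO stocks) were added 24 h later at 5 μM in 100 μl medium, next to DMSO control wells, for 3 days (screen 1) or 6 days (screen 2). Cell viability was read by resazurin assay, median-plate normalised (modified robust per cent of sample), and triplicate wells were averaged.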

Structure (SMILES)	normalised cell viability (treatment time: 3 days)	normalised cell viability (treatment time: 6 days)
N=C(NCCCCCCNC(=N)NC(=N)Nc1ccc(Cl)cc1)NC(=N)Nc1ccc(Cl)cc1 [Chlorhexidine]	0.129 ± 0.0057	0.101 ± 0.0054
Cc1nc(=O)c2cc(CN(C)c3ccc(C(=O)N[C@@H](CCC(=O)O)C(=O)O)s3)ccc2[nH]1 [Raltitrexed]	0.332 ± 0.028	0.432 ± 0.075
COC(=O)Nc1nc2ccc(SC(C)C)cc2[nH]1 [Methiazole]	0.214 ± 0.0082	0.221 ± 0.025
C#C[C@]1(O)CC[C@H]2[C@@H]3CCc4cc(OC)ccc4[C@H]3CC[C@@]21C [Ethynylestradiol 3-methyl ether]	0.844 ± 0.02	0.886 ± 0.17
CC(CCc1ccc(O)cc1)NCCc1ccc(O)c(O)c1 (stereo not drawn) [Dobutamine hydrochloride]	1.01 ± 0.031	0.976 ± 0.027
CCCCC(CC)CNC(=N)NC(=N)NCCCCCCNC(=N)NC(=N)NCC(CC)CCCC (stereo not drawn) [Alexidine dihydrochloride]	0.124 ± 0.0044	0.132 ± 0.0043
CC/C(=C(\c1ccccc1)c1ccc(OCCN(C)C)cc1)c1ccccc1 [Tamoxifen citrate]	0.837 ± 0.019	0.767 ± 0.035
Cc1cc(NS(=O)(=O)c2ccc(N)cc2)no1 [Sulfamethoxazole]	1.02 ± 0.028	0.959 ± 0.076
CC(C)(C)C(=O)OCOC(=O)[C@@H]1N2C(=O)[C@@H](/N=C/N3CCCCCC3)[C@H]2SC1(C)C [Pivmecillinam hydrochloride]	0.959 ± 0.056	1.01 ± 0.039
Cc1cnc(C(=O)NCCc2ccc(S(=O)(=O)NC(=O)NC3CCCCC3)cc2)cn1 [Glipizide]	1.093 ± 0.0089	1.13 ± 0.034
C[C@@]1(O)CCOC(=O)C1 [Mevalonic-D, L acid lactone]	1.12 ± 0.05	1.05 ± 0.18
CCc1cccc(CC)c1NC(=O)CN(CC(=O)O)CC(=O)O [Etifenin]	1.07 ± 0.047	1.04 ± 0.043
CO[C@H]1/C=C/O[C@@]2(C)Oc3c(C)c(O)c4c(c3C2=O)C2=NC3(CCN(CC(C)C)CC3)NC2=C(NC(=O)/C(C)=C\C=C\[C@H](C)[C@H](O)[C@@H](C)[C@@H](O)[C@@H](C)[C@H](OC(C)=O)[C@@H]1C)C4=O [Rifabutin]	0.973 ± 0.096	0.876 ± 0.032
Cc1cc(NC(=O)C2=C(O)c3ccccc3S(=O)(=O)N2C)no1 [Isoxicam]	1.04 ± 0.06	1.06 ± 0.042
COc1ccc(CN2CCN(C(c3ccc(F)cc3)c3ccc(F)cc3)CC2)c(OC)c1OC [Lomerizine hydrochloride]	0.881 ± 0.042	0.799 ± 0.035
CN1C2CCCC1CC(NC(=O)c1nn(C)c3ccccc13)C2 (stereo not drawn) [Granisetron]	0.973 ± 0.092	1.03 ± 0.051
Cc1cc(C2CCCCC2)n(O)c(=O)c1 [Ciclopirox ethanolamine]	0.207 ± 0.012	0.23 ± 0.015

Structure (SMILES)	normalised cell viability (treatment time: 3 days)	normalised cell viability (treatment time: 6 days)
CC(=O)OC[C@H]1O[C@@H]([S-])[C@H](OC(C)=O)[C@@H](OC(C)=O)[C@@H]1OC(C)=O.CCP(CC)CC.[Au+] [Auranofin]	0.117 ± 0.0046	0.141 ± 0.0027
CC(C)NC(=N)NC(=N)Nc1ccc(Cl)cc1 [Proguanil hydrochloride]	0.196 ± 0.012	0.189 ± 0.014
O=C(O)[C@H]1/C(=C/CO)O[C@@H]2CC(=O)N21 [Potassium clavulanate]	1 ± 0.03	0.984 ± 0.039
Cc1c(Nc2ncccc2C(=O)O)cccc1C(F)(F)F [Flunixin meglumine]	1.1 ± 0.11	1.03 ± 0.037
NC1CCN(c2nc3c(cc2F)c(=O)c(C(=O)O)cn3-c2ccc(F)cc2F)C1 (stereo not drawn) [Tosufloxacin hydrochloride]	1.01 ± 0.048	1.08 ± 0.024
Cc1c(N)c(=O)n(-c2ccccc2)n1C [Ampyrone]	1.01 ± 0.12	1.06 ± 0.055
CCN(CC)C(=O)/C(C#N)=C/c1cc(O)c(O)c([N+](=O)[O-])c1 [Entacapone]	0.957 ± 0.024	1.06 ± 0.059
CN[C@H](CC(C)C)C(=O)N[C@H]1C(=O)N[C@@H](CC(N)=O)C(=O)N[C@H]2C(=O)N[C@H]3C(=O)N[C@H](C(=O)N[C@H](C(=O)O)c4cc(O)cc(O)c4-c4cc3ccc4O)[C@H](O)c3ccc(c(Cl)c3)Oc3cc2cc(c3O[C@@H]2O[C@H](CO)[C@@H](O)[C@H](O)[C@H]2O[C@H]2C[C@](C)(N)[C@H](O)[C@H](C)O2)Oc2ccc(cc2Cl)[C@H]1O [Vancomycin hydrochloride]	0.159 ± 0.01	0.141 ± 0.0064
CC(=O)OCC(=O)[C@@]1(O)CC[C@H]2[C@@H]3CCC4=CC(=O)CC[C@]4(C)[C@@]3(F)[C@@H](O)C[C@@]21C [Fludrocortisone acetate]	0.957 ± 0.08	1.11 ± 0.041
NC(=O)c1cnccn1 [Pyrazinamide]	1.12 ± 0.057	1.05 ± 0.071
CCCCCNC(=N)N/N=C/c1c[nH]c2ccc(OC)cc12 [Tegaserod maleate]	0.124 ± 0.011	0.164 ± 0.016
CN[C@@H]1[C@@H](O[C@H]2O[C@H](CO)[C@@H](N)[C@H](O)[C@H]2O)OC2C[C@@H](N)[C@@H](O[C@H]3[C@H](O)[C@@H](O)[C@H](N)C[C@@H]3N)OC2[C@@H]1O (stereo partly drawn) [Apramycin]	0.995 ± 0.057	1.03 ± 0.019
c1ccc2c(c1)CCCc1cc(NCCN3CCOCC3)nnc1-2	0.351 ± 0.016	0.496 ± 0.056
CCCC(=O)Nc1ncnc2c1ncn2[C@@H]1O[C@@H]2COP(=O)(O)O[C@H]2[C@H]1OC(=O)CCC [Bucladesine sodium salt]	0.995 ± 0.021	1.04 ± 0.014
CN1CCCC(CC2c3ccccc3Sc3ccccc32)C1 (stereo not drawn) [Metixene hydrochloride]	0.57 ± 0.02	0.69 ± 0.052
Nc1ccc(O)c(C(=O)O)c1 [Mesalamine]	1.09 ± 0.028	1.14 ± 0.27
CC1=C(C(=O)O)N2C(=O)[C@@H](NC(=O)[C@H](N)c3ccccc3)[C@H]2SC1 [Cephalexin monohydrate]	1.25 ± 0.026	1.09 ± 0.1

Source: the supplement of paper PMC6609913
